Measurements reported in PubChem BioAssay.
Unmarked numbers belong to inactive results. No rule for the calls is given here.

molecular target: Pantothenate synthetase (Mycobacterium tuberculosis (strain ATCC 25618 / H37Rv)) (UniProt P9WIL5); test: Coupled enzyme confirmation of inhibitors against recombinant Mtb PanC (AID 375); settings: coupled enzyme assay; at 10 µM, hits give high values;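 also: 0% = full reaction with vehicle and 100% = no enzyme background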
Sequence (P9WIL5 whole entry, looked up): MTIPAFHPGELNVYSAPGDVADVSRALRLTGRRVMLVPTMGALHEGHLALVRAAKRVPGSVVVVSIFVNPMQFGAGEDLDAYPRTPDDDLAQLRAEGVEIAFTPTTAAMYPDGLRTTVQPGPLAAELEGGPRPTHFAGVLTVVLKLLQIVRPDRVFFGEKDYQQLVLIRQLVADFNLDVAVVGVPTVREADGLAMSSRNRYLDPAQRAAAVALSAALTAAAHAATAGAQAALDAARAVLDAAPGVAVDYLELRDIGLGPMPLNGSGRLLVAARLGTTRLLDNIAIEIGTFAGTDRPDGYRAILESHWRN

| SMILES | inhibition [%] |
| --- | --- |
| CCOc1nc2ccccc2nc1NS(=O)(=O)c1ccccc1 | 1 |
| N#Cc1cnc2sc3ccccc3n2c1=N | 3 |
| CCOc1ccc(S(=O)(=O)n2nc(C)cc2C)c2ccccc12 | 0 |
| CN1/C(=C\C(=O)Nc2cccnc2)c2ccccc2CC1(C)C | 3 |
| COc1ccc(NC(=O)COc2ccccc2)c(OC)c1 | 0 |
| CCn1c(=O)cc(SCC(=O)Nc2cccnc2)c2ccccc21 | 0 |
| O=C(COc1ccc(=O)n(-c2ccccc2)n1)Nc1ccccc1 | 0 |
| CC1CN(C(=O)c2cc3cc(Cl)cc(Cl)c3oc2=O)CC(C)O1 (configuration not stated) | 0 |
| Cc1ccc(-c2nc3cnccn3c2Nc2ccc3c(c2)OCO3)o1 | 2 |
| CCOC(=O)C1=C(C)N=C2SCCC(=O)N2C1c1cc(Br)ccc1OC (configuration not stated) | 5 |
| c1cc2c(cc1Nc1nc(-c3ccc4c(c3)OCO4)cs1)OCCO2 | 4 |
| COC(=O)CCCCC(=O)C1C(=O)CC(C)(C)C(C(=O)OC)C1=O (configuration not stated) | 0 |
| Fc1ccc(-c2cnc[nH]2)cc1 | 0 |
| CCc1cc(C(=O)OC)c(NC(=O)CCC(=O)O)s1 | 2 |
| CC(=O)O[C@H]1C[C@@H]2CC[C@@H]3[C@H](CC[C@@]4(C)[C@H]3C[C@H]([N+]3(C)CCCCC3)[C@@H]4OC(C)=O)[C@@]2(C)C[C@@H]1[N+]1(C)CCCCC1 | 0 |
| CCn1cc(C2=NOC(C(=O)Nc3c(C)nn(Cc4ccc(F)cc4)c3C)C2)c(C)n1 (configuration not stated) | 0 |
| COC(=O)c1ccc(NC(=O)CN2CCN(c3ccc(Cl)cc3)CC2)cc1 | 1 |
| Cc1nnc(SCc2cnc(-c3ccccc3)o2)[nH]c1=O | 0 |
| CN(C(=O)c1ccco1)c1nnc(C23CC4CC(CC(C4)C2)C3)s1 | 0 |
| COc1ccc(N=c2scc(-c3ccc(S(=O)(=O)N4CCOCC4)cc3)n2CCCO)cc1 | 0 |
| CCOC(=O)C1CCCN(c2nc3ccccc3nc2C(C#N)C(=O)NCc2ccccc2)C1 (configuration not stated) | 0 |
| Cc1nc2ccc(Br)cn2c1NC(C)(C)C | 0 |
